This is part of a sample that, as a whole, favours compounds with a hit. Of some 79,000 tested, about 15% had one in any assay. Unmarked numbers belong to inactive results. The source made the active and inactive calls. Rule as the data show it: active = growth inhibition above about 70%; inactive = the rest.
What was measured:
[1] = NCI Yeast Anticancer Drug Screen. Data for the rad50 strain (AID 155);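 also: 0% = growth of vehicle-only cultures of the same strain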; conditions: S. cerevisiae rad50 strain growth inhibition, stronger effect = higher value
Procedure, shortened: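 Inhibition values express reduced yeast growth in compound-treated cultures relative to vehicle-treated controls.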

[2] = NCI Yeast Anticancer Drug Screen. Data for the mec2-1 strain (AID 157); conditions: S. cerevisiae mec2-1 strain, stronger effect = higher value
Procedure, shortened: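 Strain: mec2-1 (DNA repair/cell cycle alteration). Compound exposure, then growth measured; inhibition expressed relative to vehicle.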

[3] = NCI Yeast Anticancer Drug Screen. Data for the sgs1 mgt1 strain (AID 161);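 also: 0% = growth of cultures given vehicle only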; conditions: S. cerevisiae sgs1 mgt1 strain, stronger effect = higher value
Procedure, shortened: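 Mutant yeast exposed to compound; growth scored against vehicle-only wells.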

[4] = NCI Yeast Anticancer Drug Screen. Data for the cln2 rad14 strain (AID 165);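 also: 0% = growth equal to vehicle treated cultures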; conditions: S. cerevisiae cln2 rad14 strain, stronger effect = higher value
Procedure, shortened: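 Compounds are applied to the cln2 rad14 yeast strain, and growth is then compared with that of vehicle-treated cultures to give inhibition.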

[5] = NCI Yeast Anticancer Drug Screen. Data for the bub3 strain (AID 167); conditions: S. cerevisiae bub3 mutant strain, stronger effect = higher value
Procedure, shortened: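 Steps: expose the mutant yeast strain to compound; grow alongside vehicle-treated cultures; measure growth; express inhibition against the vehicle cultures.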

[6] = NCI Yeast Anticancer Drug Screen. Data for the mlh1 rad18 strain (AID 175); conditions: S. cerevisiae mlh1 rad18 strain growth inhibition, stronger effect = higher value
Procedure, shortened: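 Read-out is yeast growth inhibition, calculated against vehicle-only controls. The compound was applied to a strain engineered with DNA damage repair alterations.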

[7] = at 5.0 µM (retest, dose inferred, filed as 0.5)
[8] = at 50.0 µM (retest, dose inferred, filed as 5.0)

| Structure (SMILES) | growth inhibition [1, 7] | growth inhibition [1, 8] | growth inhibition ([1]; at 50.0 µM) | growth inhibition [2, 7] | growth inhibition [2, 8] | growth inhibition ([2]; at 50.0 µM) | growth inhibition [3, 7] | growth inhibition [3, 8] | growth inhibition ([3]; at 50.0 µM) | growth inhibition [4, 7] | growth inhibition [4, 8] | growth inhibition ([4]; at 50.0 µM) | growth inhibition [5, 7] | growth inhibition [5, 8] | growth inhibition ([5]; at 50.0 µM) | growth inhibition [6, 7] | growth inhibition [6, 8] | growth inhibition ([6]; at 50.0 µM) |
| --- | --- | --- | --- | --- | --- | --- | --- | --- | --- | --- | --- | --- | --- | --- | --- | --- | --- | --- |
| O=C(O)NCc1ccccc1 (tested in a mixture with another compound) | 11% | 94% (active) | 94% (active) | -12% | 40% | 14.8% | -5% | 74% (active) | 36.1% | 5% | 98% (active) | 60% | 23% | 98% (active) | 87.5% (active) | 3% | 80% (active) | 88% (active) |
| CCCC/C=C(/CCCCOCOCCOC)[Si](C)(C)C | -1% | -1% | -13.2% | -5% | -2% | -1.8% | -1% | 6% | 15.9% | 1% | -15% | 86.1% (active) | -3% | -9% | 11.7% | -8% | 4% | 30.8% |
| C/C(=N\NC(=S)Nc1ccc(C(=O)O)cc1C)c1ccc2ccccc2n1 | 1% | 55% | 86.2% (active) | 20% | 62% | 97.8% (active) | -3% | 42% | 81.6% (active) | 11% | 30% | 33% | 0% | 45% | 34% | -1% | 49% | 91.7% (active) |
| O=[N+]([O-])c1c(Br)ncn1Cc1ccccc1 | 26% | 92% (active) | 68.8% | 22% | 98% (active) | 8.25% | 14% | 90% (active) | 22.4% | 21% | 99% (active) | 7.5% | 35% | 99% (active) | -4.85% | 49% | 94% (active) | 38.4% |
| COC1/C=C\C=C(/C)C(=O)NC2=CC(=O)C(N)=C(CC(C)CC(OC)C(O)C(C)C=C(C)C1OC(N)=O)C2=O (centres undefined) | -28% | 88% (active) | 86.4% (active) | -23% | 91% (active) | 87.7% (active) | 5% | 92% (active) | 88% (active) | -36% | 81% (active) | 76.9% (active) | -16% | 93% (active) | 87.9% (active) | -22% | 89% (active) | 84% (active) |
| Cc1cc(C(O)(C(F)(F)F)C(F)(F)F)c(I)c(C(O)(C(F)(F)F)C(F)(F)F)c1 | 100% (active) | 100% (active) | 97.3% (active) | 99% (active) | 100% (active) | 99.2% (active) | 99% (active) | 100% (active) | 99.2% (active) | 98% (active) | 99% (active) | 89.8% (active) | 99% (active) | 99% (active) | 98.7% (active) | 99% (active) | 99% (active) | 98.5% (active) |
| O=Cc1c(Cn2ccnc2)c2cc([N+](=O)[O-])ccc2n1Cc1ccccc1 | 5% | 49% | 62.5% | 4% | 39% | 13.7% | 6% | 48% | 57.2% | -2% | -17% | 22.9% | -3% | -1% | 3.8% | 8% | 64% | 68.5% |
| O=[N+]([O-])C(=C1Nc2ccccc2N1)C(Cl)=C(Cl)Cl | 10% | 8% | -4.9% | 10% | 15% | 3.3% | 13% | 22% | 9.85% | 10% | 10% | -13.8% | 11% | 12% | -2.55% | 15% | 16% | 11% |
| C=Cc1cc(=O)oc2cc(OC)ccc12 | 20% | 98% (active) | 71.4% (active) | 22% | 99% (active) | 86.2% (active) | 22% | 98% (active) | 61.2% | 14% | 99% (active) | 72.2% (active) | 14% | 98% (active) | 93.2% (active) | 30% | 98% (active) | 93.8% (active) |
| COc1c2c(cc3c1c(=O)c1ccccc1n3C)OCO2 | -12% | 26% | 61.5% | -4% | 1% | 33.9% | -5% | 14% | 40.5% | 18% | 5% | -45.8% | 2% | 0% | 25.4% | -29% | 22% | 62.8% |
| COc1ccc(-c2cc3ccccc3c(=O)n2Cc2ccccc2)cc1 | 8% | 66% | 78.3% (active) | 11% | 74% (active) | 88.4% (active) | 13% | 73% (active) | 83.7% (active) | 6% | 57% | 74% (active) | 8% | 63% | 89.3% (active) | 11% | 66% | 79.3% (active) |
| CN(C)CC(CN1CCCC1)C(=O)c1ccccc1 (centres undefined) | 13% | 24% | 56.6% | -2% | 36% | 41.4% | 13% | 32% | 66.5% | 26% | 33% | 11.2% | 6% | 39% | 65.5% | 15% | 32% | 75.2% (active) |
| Cc1ccc(NC(=S)SCc2ccco2)cc1Cl | 22% | 99% (active) | 99.5% (active) | 5% | 99% (active) | 99.8% (active) | 12% | 99% (active) | 99.7% (active) | -3% | 99% (active) | 99.5% (active) | -3% | 99% (active) | 99.7% (active) | 20% | 99% (active) | 99.6% (active) |
| Cc1ccc([N+](=O)[O-])cc1Cl | -3% | -4% | -4.35% | 2% | -2% | -8.45% | 1% | -1% | -2.6% | -2% | -1% | 93.2% (active) | -3% | -4% | -3.85% | -1% | -6% | -2.45% |
| CC1=CC(=O)C(O)=C/C1=C\C=C\c1ccccc1 | 15% | 98% (active) | 99.2% (active) | 23% | 99% (active) | 99% (active) | 26% | 99% (active) | 49.4% | 6% | 97% (active) | 98.8% (active) | 11% | 98% (active) | 99% (active) | 50% | 98% (active) | 99.2% (active) |
| C[C@]12CCC(=O)C=C1CC[C@@H]1[C@@H]2[C@@H](O)C[C@@]2(C)[C@H]1CC[C@]2(O)C(=O)COC(=O)CCC1CCCC1 | 83% (active) | 91% (active) | 83.9% (active) | 29% | 95% (active) | 84.1% (active) | 51% | 96% (active) | 82% (active) | 49% | 96% (active) | 82.7% (active) | 51% | 95% (active) | 77.2% (active) | 75% (active) | 92% (active) | 84.3% (active) |
| CCOC(=O)CC1C(=O)N(c2nc(-c3ccc(Br)cc3)cs2)N=C1C (centres undefined) | 2% | 2% | 43.5% | 2% | 37% | 23.1% | 3% | 7% | 60.7% | -2% | -9% | 32.3% | -23% | -8% | 4.05% | 2% | -19% | 75.8% (active) |
| O=C1C(C=NC(=S)c2ccccc2)=C(O)c2ccccc21 | 22% | 72% (active) | -13.8% | 23% | 68% | -12.1% | 33% | 68% | 2.35% | 20% | 48% | 10.1% | 31% | 81% (active) | -4.7% | 32% | 87% (active) | 6.45% |

Source: PubChem BioAssay (NCI)
